# Test results as given in PubChem BioAssay (NCATS).
# Results filed as inconclusive are left out. Entries that show only a call come without a potency. Values without a mark were called inactive. The source made the active and inactive calls. Calls follow the shape of the dose curve; as a rule, active = well fitted curve in the direction sought with a large enough effect; inconclusive = small, poorly fitted or top-dose-only effect, or another doubt; inactive = no such curve, though single readings can be large; an effect the other way counts as inactive or inconclusive.
# Tests used:
# [1] = target: Rap guanine nucleotide exchange factor 3 (Homo sapiens) (UniProt O95398); assay: Confirmatory qHTS for agonist of cAMP-regulated guanine nucleotide exchange factor 3 (EPAC1) (AID 1645881); also: nearly all actives have a fitted effect of over 75% in size; also: potency is read from the fitted curve at half-maximal effect;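 as to activation: EPAC1 catalysed release of BODIPY-GDP from Rap1B seen as fluorescence loss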
# [2] = target: Rap guanine nucleotide exchange factor 4 (Homo sapiens) (UniProt Q8WZA2); assay: Confirmatory qHTS for agonist of cAMP-regulated guanine nucleotide exchange factor 4 (EPAC2) (AID 1645884);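 also: nucleotide exchange releases bodipy-GDP from Rap1 and this lowers its fluorescence; nearly all actives have a fitted effect of over 65% in size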
# [3] = target: Rap guanine nucleotide exchange factor 4 (Homo sapiens) (UniProt Q8WZA2); assay: Confirmatory qHTS for antagonist of cAMP-regulated guanine nucleotide exchange factor 4 (EPAC2) (AID 1645885); also: nearly all actives have a fitted effect of over 25% in size; also: potency is read from the fitted curve at half-maximal effect
# [4] = target: Rap guanine nucleotide exchange factor 3 (Homo sapiens) (UniProt O95398); assay: Counterscreen qHTS for antagonist of cAMP-regulated guanine nucleotide exchange factor 3 (EPAC1) (AID 1645888);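 also: fluorescence loss as bound BODIPY-GDP is released from Rap1B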
# How it was run: (§1)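 Rap1B–BODIPY-GDP (250 nM) with 50 uM GDP; compounds pin-transferred to 9.74 nM–152 uM final (activator) or from 7.32 nM upwards (inhibitor). Fluorescence Ex/Em 480/540 nm read at 5 and 30 min, then after adding cAMP or buffer, at room temperature.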
# [5] = target: Rap guanine nucleotide exchange factor 3 (Homo sapiens) (UniProt O95398); assay: Counterscreen qHTS for agonist of cAMP-regulated guanine nucleotide exchange factor 3 (EPAC1) (AID 1645889); also: nearly all actives have a fitted effect of over 40% in size
# How it was run: as §1
# Rap guanine nucleotide exchange factor 3 (Homo sapiens), sequence (O95398 whole entry, looked up): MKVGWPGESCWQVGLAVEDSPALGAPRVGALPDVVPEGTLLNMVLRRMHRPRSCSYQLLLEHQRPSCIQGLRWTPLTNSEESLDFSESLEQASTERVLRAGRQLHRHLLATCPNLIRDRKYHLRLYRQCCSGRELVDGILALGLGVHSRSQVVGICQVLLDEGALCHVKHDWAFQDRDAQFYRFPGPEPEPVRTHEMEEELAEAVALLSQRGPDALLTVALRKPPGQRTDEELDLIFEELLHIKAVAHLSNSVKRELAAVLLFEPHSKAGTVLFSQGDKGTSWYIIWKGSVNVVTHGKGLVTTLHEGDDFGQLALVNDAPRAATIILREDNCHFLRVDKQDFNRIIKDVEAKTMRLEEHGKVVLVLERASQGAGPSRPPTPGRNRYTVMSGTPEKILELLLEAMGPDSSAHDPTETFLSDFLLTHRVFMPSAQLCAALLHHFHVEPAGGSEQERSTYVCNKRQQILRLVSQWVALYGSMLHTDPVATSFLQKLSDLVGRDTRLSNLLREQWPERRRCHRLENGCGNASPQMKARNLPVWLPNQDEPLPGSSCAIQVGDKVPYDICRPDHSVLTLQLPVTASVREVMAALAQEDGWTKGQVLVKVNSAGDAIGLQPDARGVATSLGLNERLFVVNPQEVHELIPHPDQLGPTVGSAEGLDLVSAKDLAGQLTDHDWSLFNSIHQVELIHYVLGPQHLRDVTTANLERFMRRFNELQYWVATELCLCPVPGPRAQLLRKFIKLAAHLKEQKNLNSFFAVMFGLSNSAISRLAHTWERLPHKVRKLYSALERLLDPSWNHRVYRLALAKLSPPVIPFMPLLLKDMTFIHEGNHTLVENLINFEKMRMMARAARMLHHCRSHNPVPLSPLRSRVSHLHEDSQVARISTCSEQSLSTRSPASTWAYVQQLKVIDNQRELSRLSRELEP
# Rap guanine nucleotide exchange factor 4 (Homo sapiens), sequence (Q8WZA2 whole entry, looked up): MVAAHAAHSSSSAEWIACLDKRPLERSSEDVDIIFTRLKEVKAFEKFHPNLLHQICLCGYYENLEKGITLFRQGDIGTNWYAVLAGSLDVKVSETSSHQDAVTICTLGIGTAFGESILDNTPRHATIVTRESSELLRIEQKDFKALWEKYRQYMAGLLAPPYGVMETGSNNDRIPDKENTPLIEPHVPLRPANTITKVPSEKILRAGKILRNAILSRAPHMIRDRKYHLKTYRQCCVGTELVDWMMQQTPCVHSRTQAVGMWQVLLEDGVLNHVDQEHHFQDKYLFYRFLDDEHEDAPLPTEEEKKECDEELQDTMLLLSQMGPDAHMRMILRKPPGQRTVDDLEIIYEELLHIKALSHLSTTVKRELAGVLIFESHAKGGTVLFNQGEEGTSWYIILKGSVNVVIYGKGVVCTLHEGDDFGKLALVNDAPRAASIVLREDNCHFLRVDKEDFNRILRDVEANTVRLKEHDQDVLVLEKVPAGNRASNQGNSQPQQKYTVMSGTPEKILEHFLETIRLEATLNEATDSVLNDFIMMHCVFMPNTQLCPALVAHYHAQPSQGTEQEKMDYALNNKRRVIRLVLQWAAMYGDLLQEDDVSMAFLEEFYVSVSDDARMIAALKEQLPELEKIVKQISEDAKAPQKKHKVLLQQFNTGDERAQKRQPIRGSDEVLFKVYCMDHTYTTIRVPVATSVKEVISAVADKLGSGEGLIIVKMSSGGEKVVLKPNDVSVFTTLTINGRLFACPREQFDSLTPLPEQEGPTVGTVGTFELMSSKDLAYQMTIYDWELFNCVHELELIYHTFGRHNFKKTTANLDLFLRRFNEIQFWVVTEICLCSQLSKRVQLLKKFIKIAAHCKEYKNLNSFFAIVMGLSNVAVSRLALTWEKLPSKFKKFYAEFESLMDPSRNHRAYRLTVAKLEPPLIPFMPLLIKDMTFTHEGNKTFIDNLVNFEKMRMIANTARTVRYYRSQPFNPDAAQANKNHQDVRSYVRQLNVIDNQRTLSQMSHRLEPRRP
Compound,Potency [1],activation [2],Potency [3],"activity change, negative = inhibition [4]",activation [5],Potency [2],Potency [4],Potency [5],outcome [3]
C[C@@H]1CC=C[C@H]2[C@H]1C(=O)N(Cc1ccccc1)[C@H]2c1ccc(C(F)(F)F)cc1,inactive,"-4.74% [at 17.1 µM, percent relative to cAMP agonist control]",inactive,-9.3% [at 30.8 µM],7.88% [at 30.8 µM],,,,
CCOc1ccc(C(=O)N/N=C/c2cc(Cl)ccc2[N+](=O)[O-])cc1,inactive,"3.37% [at 17.1 µM, percent relative to cAMP agonist control]",inactive,-12.2% [at 30.8 µM],15.5% [at 30.8 µM],,,,
Cc1cc(N2CCN(c3cccc(C(F)(F)F)c3)CC2)n2nc(-c3ccccc3C)nc2n1,inactive,,inactive,,,inactive,inactive,inactive,
O=C1CC(c2ccccc2)=NN1c1nc(-c2ccccc2)cs1,inactive,,inactive,,,inactive,inactive,inactive,
O=C(O)CCc1ccc(-c2ccc(Br)cc2)n1-c1ccc(O)cc1,inactive,,42.6 µM (active),,,inactive,inactive,inactive,
COC(=O)C1=CN(Cc2ccc(OC)c(OC)c2)C=C(C(=O)OC)C1c1ccccc1F,inactive,,23.9 µM (active),,,inactive,inactive,inactive,
C[C@@H]1CC=C[C@@H]2[C@H]1C(=O)N(Cc1ccccc1)[C@H]2c1ccccc1Br,inactive,,inactive,,,inactive,inactive,inactive,
C=CCc1cccc(CNc2c(C)cc(C)cc2C)c1O,inactive,,inactive,,,inactive,inactive,inactive,
COc1ccc(-n2c(C)cc(/C=C3\SC(=O)NC3=O)c2C)cc1,inactive,,inactive,,,inactive,inactive,inactive,
CNC(=S)N1CCc2cc(OC)c(OC)cc2C1COc1ccc(F)cc1 (stereo not given),inactive,"0% [at 17.1 µM, percent relative to cAMP agonist control]",inactive,-1.54% [at 30.8 µM],46.8% [at 30.8 µM],,,,
O=C(N/N=C/c1ccccc1O)/C(=C/c1ccccc1)CCO,inactive,,inactive,,,inactive,inactive,inactive,
O=c1ccc(-c2ccccc2)nn1Cc1ccc(F)cc1Cl,inactive,,inactive,,,inactive,inactive,inactive,
CC1(C)Cc2c(C#N)c(N3CCN(C(=O)c4ccco4)CC3)nc(-c3ccco3)c2CS1,inactive,,inactive,,,inactive,inactive,inactive,
O=C(O)c1ccccc1NS(=O)(=O)c1ccc(NN=Cc2ccccc2F)c([N+](=O)[O-])c1,inactive,"4.76% [at 17.1 µM, percent relative to cAMP agonist control]",inactive,-10.7% [at 30.8 µM],23.2% [at 30.8 µM],,,,
Cc1cc(C)c(C)c(S(=O)(=O)N2CCCCC2C(=O)O)c1C (stereo not given),inactive,"4.7% [at 17.1 µM, percent relative to cAMP agonist control]",inactive,8.45% [at 30.8 µM],-1.83% [at 30.8 µM],,,,
N#Cc1c(-c2ccc(F)cc2)cc(-c2ccccc2)nc1SCC(=O)NCC(=O)O,inactive,,,,,inactive,inactive,inactive,inactive [at 12.7 µM]
COC(=O)c1ccccc1NC(=O)Cn1nc(C(F)(F)F)c2c1CCCC2,inactive,,,,,inactive,inactive,inactive,inactive [at 12.7 µM]
COc1ccc2oc(C(=O)Nc3ccc(N4CCOCC4)cc3)c(C)c2c1,inactive,"-0.0841% [at 17.1 µM, percent relative to cAMP agonist control]",inactive,7.62% [at 30.8 µM],8.1% [at 30.8 µM],,,,
COc1cc(/C=C2/SC(=S)N(CC(=O)O)C2=O)ccc1OC(=O)c1cccs1,inactive,,inactive,,,inactive,inactive,inactive,
Cc1cccc(C(=O)N=c2c(C#N)cc3c(=O)n4cccc(C)c4nc3n2Cc2ccco2)c1,inactive,,inactive,,,inactive,inactive,inactive,
O=C(NCCc1c[nH]c2ccccc12)C(=O)Nc1cc2c3c(c1)CC(=O)N3CCC2,inactive,,inactive,,,inactive,inactive,inactive,
CCc1ccc(C=C2SC(=S)N(CCCC(=O)Nc3ccc(C(=O)O)cc3)C2=O)cc1,inactive,,inactive,,,inactive,inactive,inactive,

Compound,Potency [1],activation [2],Potency [3],"activity change, negative = inhibition [4]",activation [5],Potency [2],Potency [4],Potency [5],outcome [3]
COC1=CC(=O)C(C2CC(=O)c3c(O)cc(O)cc3O2)=CC1=O (stereo not given),inactive,"9.22% [at 17.1 µM, percent relative to cAMP agonist control]",inactive,-16% [at 30.8 µM],4.79% [at 30.8 µM],,,,
CS(=O)(=O)N1CCN(c2ccc([N+](=O)[O-])c(NCc3ccc(Cl)cc3)c2)CC1,inactive,"-0.717% [at 17.1 µM, percent relative to cAMP agonist control]",inactive,-6.75% [at 30.8 µM],12% [at 30.8 µM],,,,
Cc1ccc(SCC(=O)OCC(=O)N(C)CC(=O)Nc2ccc(F)cc2)cc1C,inactive,"5.96% [at 17.1 µM, percent relative to cAMP agonist control]",inactive,-28.7% [at 30.8 µM],26.8% [at 30.8 µM],,,,
C/C(=N\NC(=O)c1cc2ccccc2cc1O)c1ccc(C)o1,inactive,"-0.964% [at 17.1 µM, percent relative to cAMP agonist control]",inactive,-5.69% [at 30.8 µM],28.4% [at 30.8 µM],,,,
N#C/C(=N\Nc1cccc(C(F)(F)F)c1)C(=O)c1ccsc1,inactive,,inactive,,,inactive,inactive,inactive,
COc1cc(Cl)cc(/C=N\NC(=O)c2ccc3c(c2)OCO3)c1O,inactive,,inactive,,,inactive,inactive,inactive,
CC1(Cc2ccccc2Cl)C(=O)Nc2ccc(OC(F)(F)F)cc21 (stereo not given),inactive,"0.883% [at 17.1 µM, percent relative to cAMP agonist control]",inactive,-9.83% [at 30.8 µM],5.61% [at 30.8 µM],,,,
N#CC(c1nc2ccccc2nc1OCCO)S(=O)(=O)c1ccccc1 (stereo not given),inactive,"-1.2% [at 17.1 µM, percent relative to cAMP agonist control]",inactive,-25.3% [at 30.8 µM],20.5% [at 30.8 µM],,,,
CCOc1ccc(NC(=O)CN(C)S(=O)(=O)c2ccc(-c3ccc(=O)[nH]n3)s2)cc1,100 µM (active),,inactive,,,inactive,inactive,inactive,
Cc1cc(Cl)ccc1OCCCC(=O)OCC(=O)c1c(N)n(C)c(=O)n(C)c1=O,inactive,"11.9% [at 17.1 µM, percent relative to cAMP agonist control]",inactive,-16.7% [at 30.8 µM],27.4% [at 30.8 µM],,,,
Cc1cccc(NC(=O)CSCC(=O)N(C)CCOc2ccc(Cl)cc2)c1,inactive,,inactive,,,inactive,inactive,inactive,
CCCCCC(=O)Nc1cccc(C2=NOC3(C2)C[C@@H](C(N)=O)N(C(=O)CC(c2ccccc2)c2ccccc2)C3)c1 (stereo not given in full),inactive,"9.87% [at 17.1 µM, percent relative to cAMP agonist control]",inactive,-21.4% [at 30.8 µM],34.5% [at 30.8 µM],,,,
COc1ccccc1C1CC(=O)Oc2cc(C)c(Cl)cc21 (stereo not given),inactive,,9.53 µM (active),,,inactive,inactive,inactive,
CCCCCNC(=O)C(C#N)c1nc2ccccc2nc1N1CCCC1 (stereo not given),inactive,"-33.7% [at 17.1 µM, percent relative to cAMP agonist control]",inactive,-27.7% [at 30.8 µM],-1.55% [at 30.8 µM],,,,
O=[N+]([O-])c1cc2oc3c(c2c(C=NCc2ccncc2)c1O)CCCC3,inactive,"1.74% [at 17.1 µM, percent relative to cAMP agonist control]",inactive,-19.5% [at 30.8 µM],15.1% [at 30.8 µM],,,,
CC(Oc1ccc(Cl)cc1)C(=O)Nc1sccc1C(N)=O (stereo not given),inactive,"0.0366% [at 17.1 µM, percent relative to cAMP agonist control]",inactive,-14.6% [at 30.8 µM],24.1% [at 30.8 µM],,,,
CCc1cccc(NC(=O)COC(=O)/C=C/c2cccs2)c1,inactive,,inactive,,,inactive,inactive,inactive,
COc1cc(/C=C2\SC(=O)N(CC(=O)Nc3ccc(C)cc3)C2=O)cc(Cl)c1OCC(=O)O,inactive,,inactive,,,inactive,inactive,inactive,
Cc1c(C(=O)N2CCN(c3ncccn3)CC2)oc2c(Cl)cccc12,inactive,,inactive,,,inactive,inactive,inactive,
Cc1ccc(C(C)C)c(OCCCn2c(=O)oc3ccc(C)cc32)c1,inactive,,inactive,,,inactive,inactive,inactive,
CC(=O)c1c(C)[nH]c(C(=O)OCC(=O)c2ccc3c(c2)NC(=O)CO3)c1C,inactive,,inactive,,,inactive,inactive,inactive,
Cc1ccc(CN(C(=O)COc2cc(C)c(Cl)c(C)c2)c2ccccn2)o1,inactive,,inactive,,,inactive,inactive,inactive,
